The whole screen tested about 1,400 compounds, of which about 100 (7.1%) were called active. No rule for the calls is given here. A selection follows. Measured potencies and affinities stand elsewhere.

The nature of the assay: viability loss in Vero cells – cell-based, plate reader, cherry-pick samples, cytotoxicity control, dose response (AID 687020).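 Also: compounds incubated with cells for three days before luminescence read.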 The conditions noted are these: series mostly up to 19.5 µM; activity change, negative = toxicity: at the top concentration.
For `COc1cccc(OCc2cc(C(=O)N(C)CCC3CCCCO3)no2)c1` (stereo not given), the “activity change, negative = toxicity” value was -26.9% (inactive).
In the case of `COc1cc(C(=S)N2CCCC2)ccc1OCc1ccc(C)cc1`, the “activity change, negative = toxicity” value is -12.9% (inactive).
Next, `O=S(=O)(NCCC1=CCCCC1)c1ccc(Br)cc1`: 3.27% (inactive); `F[B-](F)(F)c1cnc2ccccc2c1`: 12.8% (inactive).
Next, `Cn1cccc1C(=O)OCC(=O)NC(=O)c1ccc(Cl)cc1`: -5.5% (inactive).
Take `C[C@H](CO)N1C[C@H](C)[C@@H](CN(C)C(=O)Nc2ccc(C(F)(F)F)cc2)OCCCC[C@H](C)Oc2ccc(NS(=O)(=O)c3cccs3)cc2C1=O`: the “activity change, negative = toxicity” value was -1.02% (inactive).
Next, `Cc1noc(C)c1NC(=O)Nc1ccc2c(c1)C(=O)N([C@@H](C)CO)C[C@@H](C)[C@@H](CN(C)Cc1ccccc1)OCCCC[C@@H](C)O2`: -5.3% (inactive); `CNC[C@@H]1OCCCC[C@H](C)Oc2ccc(NS(=O)(=O)c3c(C)noc3C)cc2C(=O)N([C@@H](C)CO)C[C@H]1C`: -5.49% (inactive); `O=S(=O)(Nc1nc(SCc2ccc(Cl)cc2)n[nH]1)c1ccc(F)cc1`: 2.93% (inactive).
The same measure for `Cc1ccc(C(=O)OCC(=O)Nc2ccccc2C(F)(F)F)cc1S(=O)(=O)N1CCCCC1`: -27.8% (inactive); for `O=C(NCCc1ccccc1)c1ccccc1NC(=O)C1CCCCC1C(=O)O` (stereo not given): -3.43% (inactive).
The same measure for `OC[C@@H]1[C@@H](c2ccccc2)C2(CN(Cc3nccs3)C2)N1Cc1cccnc1`: 10.8% (inactive); for `C[C@@H]1CN([C@@H](C)CO)C(=O)c2cc(C#Cc3cccc(F)c3)cnc2O[C@@H]1CN(C)C(=O)C1CCC1`: -12.1% (inactive).
For the molecule `CC(=O)NC(c1cccc(F)c1)c1nc(-c2ccc(N(C)C)cc2)cs1` (stereo not given), the “activity change, negative = toxicity” value is -10.4% (inactive).
Next, `CC1CCC(CN2C(Nc3ccccc3)=NC[C@@H]2C)CC1` (stereo not given in full): -28% (inactive); `CC(C)CCCN1CCN=C1Nc1ccccc1`: -13% (inactive); `Cc1ccc(/C=N/NC(=O)c2ccc(-n3cnnn3)cc2)cc1`: 6.5% (inactive).
For the molecule `CS(=O)(=O)N1[C@@H]2CNC[C@H]1C2c1ccc(-c2ccccc2)cc1` (stereo not given in full), the “activity change, negative = toxicity” value was 5.49% (inactive).
Next, `COc1ccc2c(c1)OC[C@H]1[C@H]2N2C(=O)c3cc(OC)ccc3NC(=O)[C@@]2(C)[C@H]1c1ccccc1`: -11.2% (inactive); `CCOC(=O)C1CCN(C(=O)C2CC(=O)N(c3ccc4c(c3)OCCO4)C2)CC1` (stereo not given): -12.9% (inactive).
The same measure for `c1ccc(COCCCn2cc(-c3ccccc3)nn2)cc1`: -27.7% (inactive); for `C[C@@H]1CN([C@H](C)CO)C(=O)c2cc(C#Cc3ccc(F)cc3)cnc2O[C@@H]1CN(C)C`: 0.983% (inactive); for `CCCNC(=O)NC[C@@H]1[C@@H](c2ccc(C3=CCCC3)cc2)[C@@H](CO)N1C(=O)CC`: -1.97% [at 21 µM] (inactive).
The same measure for `COc1ccccc1S(=O)(=O)N(C)C[C@H]1Oc2cc(C#CCC(C)C)ccc2S(=O)(=O)N([C@@H](C)CO)C[C@@H]1C`: -4.17% (inactive); for `N#C[C@H]1[C@H](c2ccc(C#CC3CCCCC3)cc2)[C@@H](CO)N1C(=O)Cc1ccccn1`: -3.62% (inactive); for `CCc1c(C2(O)CCCCC2)[nH]c2c(C(=O)OC)cc(Cl)cc12`: -0.036% (inactive).
Consider `COc1ccc(NC(=O)CN(C)CCOc2ccc(Cl)cc2)cc1OC`, for which the “activity change, negative = toxicity” value was -28.6% (inactive).
Turning to `Cc1ccc(S(=O)(=O)N2CCCCC2)cc1NC(=O)CCOc1ccccc1`, the “activity change, negative = toxicity” value is -31% (inactive).
The same measure for `CCN(CC)S(=O)(=O)c1ccc(N2CCOCC2)c(NC(=O)c2ccccc2)c1`: 3.04% (inactive); for `O=C(COc1ccc2c(-c3ccccc3)cc(=O)oc2c1)NC1CCS(=O)(=O)C1` (stereo not given): -5.66% (inactive); for `C[C@H](CO)N1C[C@H](C)[C@H](CN(C)C(=O)Nc2ccc(-c3ccccc3)cc2)OCc2ccccc2-c2c(n(C)c3ccccc23)C1=O`: -26.3% (inactive).
The same measure for `CCOC(=O)C1=C(CS(=O)(=O)c2ccc(C)cc2)NC(=O)NC1c1cc(OC)c(O)c(OC)c1` (stereo not given): -12.2% (inactive); for `COc1ccccc1CNC(=O)CCCN1C(=O)NC2(CCCC2)C1=O`: 8.3% (inactive).
The same measure for `COc1ccccc1Cn1c(=S)[nH]c2cc(C(=O)N3CC(C)CC(C)C3)ccc2c1=O` (stereo not given): -7.03% (inactive).
In the case of `CCc1ccc(NC(=O)COc2ccc3c(c2)OCO3)cc1`, the “activity change, negative = toxicity” value was 0.187% (inactive).
The same measure for `CC1CCc2sc(C(=O)NN=C3CCCC3)cc2C1` (stereo not given): -34.2% (inactive); for `COc1ccc(S(=O)(=O)N2CCC(C(=O)N[C@H](C(=O)NCc3ccccc3)C(C)C)CC2)cc1`: -4.44% (inactive); for `CC(C)c1ccc(NC(=O)[C@H](NC(=O)[C@@H]2Cc3ccccc3CN2)c2ccccc2)cc1`: -3.41% (inactive).
Next, `COc1ccc(NC(=O)Nc2cccc3c2O[C@H](CN(C)C(=O)NC2CCCCC2)[C@H](C)CN([C@@H](C)CO)C3=O)cc1`: -6.07% (inactive); `CCCNC(=O)N1[C@H](CO)[C@H](c2ccccc2)[C@@H]1CNC(=O)c1ccc(F)cc1`: -4.36% (inactive).
Next, `COc1ccc(S(=O)(=O)N2CCCCCC2)cc1NC(=O)Cc1cccc(C(F)(F)F)c1`: -24.1% (inactive); `O=C(C1CC1)N1[C@@H](CO)[C@@H]2c3ccccc3NC[C@@H]21`: 5.51% (inactive); `O=C(NCc1ccccc1F)[C@H]1N[C@H]2c3ccc(-c4ccccc4F)c(=O)n3C[C@H]2[C@@H]1CO`: -1.53% (inactive).
As for `C[C@H](NC(=O)[C@H]1N[C@H]2c3ccc(-c4cccnc4)c(=O)n3C[C@H]2[C@@H]1CO)c1ccccc1`, the “activity change, negative = toxicity” value was -3.63% (inactive).
For `NC(=O)c1ccccc1NC(=O)COC(=O)C1(c2ccccc2)CC1`, the “activity change, negative = toxicity” value was -17.5% (inactive).
The same measure for `CSCCC(NC(=O)COc1ccccc1)C(=O)OCCOc1ccc(C)cc1` (stereo not given): 6.81% (inactive); for `Cc1cccc(OCC(=O)Nc2ccc(N3CCN(C(=O)c4ccccc4)CC3)cc2)c1C`: 10.4% (inactive).
The same measure for `COc1cc(OC)cc(C(=O)Nc2ccc(N3CCN(C(=O)c4cccs4)CC3)cc2)c1`: -4.09% (inactive); for `C/C(CC(=O)Nc1ccc(Cl)c(Cl)c1)=N\NC(=O)Cc1ccccc1`: -7.86% (inactive); for `COc1ccc(S(=O)(=O)Nc2cccc3c2O[C@@H](CN(C)S(C)(=O)=O)[C@@H](C)CN([C@@H](C)CO)C3=O)cc1`: 0.077% (inactive).
The same measure for `CCC(C)c1ccc(NC(=O)NCCN2CCCCC2)cc1` (stereo not given): 1.83% (inactive).
For the molecule `OC(CSc1nnnn1-c1ccccc1)Cn1c2ccccc2c2ccccc21` (stereo not given), the “activity change, negative = toxicity” value is -0.493% (inactive).
With `C[C@@H]1CCCCO[C@H](CN(C)S(=O)(=O)c2ccccc2)[C@@H](C)CN([C@@H](C)CO)C(=O)c2cc(NC(=O)c3ccncc3)ccc2O1`, the “activity change, negative = toxicity” value is -4.56% (inactive).
Take `CCC(N=c1cc(-c2ccc(OC)c(OC)c2)oc2ccc(C)cc12)C(=O)O` (stereo not given): the “activity change, negative = toxicity” value was -4.53% (inactive).
Regarding `CN(C)S(=O)(=O)N1CCC(Oc2ccc(C(=O)N3CCCCCCC3)cc2)CC1`, the “activity change, negative = toxicity” value is -12.7% (inactive).
The same measure for `O=C(NCC1CC1)c1onc(CSc2ccc(F)c(F)c2)c1C(=O)NCC1CC1`: -19.6% (inactive); for `O=C(O)CCCCCCCCc1cn(CCc2c[nH]c3ccccc23)nn1`: -16.8% (inactive).
Next, `COc1ccc(S(=O)(=O)N2CCN(CC(=O)NC3CC3)CC2)cc1`: -3.01% (inactive); `COc1ccc(CC(=O)NC2CCCCCC2)c(OC)c1`: 1.36% (inactive).
Next, `CC12CCC(=O)N1C(C(=O)Nc1nc(-c3ccccc3)cs1)CS2` (stereo not given): -7.4% (inactive).
With `C[C@@H]1CCCCO[C@H](CN(C)S(C)(=O)=O)[C@@H](C)CN([C@H](C)CO)C(=O)c2cc(NC(=O)CCC(F)(F)F)ccc2O1`, the “activity change, negative = toxicity” value is 1.17% (inactive).
Next, `O=C(Cn1cnc2c(NCc3ccccc3)ncnc21)NCC1CCCO1` (stereo not given): -2.83% (inactive).
The same measure for `CCCN1Cc2cccc(C(=O)Nc3ccc4c(c3)OCCO4)c2C1=O`: 3.48% (inactive); for `Cn1cc([C@]2(O)C(=O)Nc3ccccc32)c2ccccc21`: -7.51% (inactive).
Next, `CN1c2ccc(Br)cc2[C@@H]2[C@@H](CCN2S(=O)(=O)c2ccccc2)[C@H]1CO`: 0.13% (inactive); `Cc1ccccc1NS(=O)(=O)c1ccc(S(=O)(=O)N2CCCC2)cc1`: -42.1% (inactive); `CCN(CC(=O)Nc1c(F)cccc1F)C(=O)C1CCN(S(=O)(=O)c2ccc(F)cc2)CC1`: 2.85% (inactive).
Turning to `C/C=C/c1ccc([C@H]2[C@@H](CO)N(C(=O)C3CCC3)[C@@H]2CNC(=O)NC(C)C)cc1`, the “activity change, negative = toxicity” value is -1.67% (inactive).
Consider `CC(O)(c1cccc(F)c1)c1nc(/C=C/c2ccccc2)cs1` (stereo not given), for which the “activity change, negative = toxicity” value is -3.32% (inactive).
Consider `COc1ccc(-c2csc(C(O)c3cccc(OC)c3)n2)cc1` (stereo not given), for which the “activity change, negative = toxicity” value is -25.3% (inactive).
Turning to `CC(OC(=O)c1ccc(O)cc1)C(=O)Nc1nc(-c2ccccc2)cs1` (stereo not given), the “activity change, negative = toxicity” value was -36.7% (inactive).
Regarding `N#Cc1cccc(-c2ccc(C3[C@@H]4CN(C(=O)c5cccnc5)C[C@H]3N4)cc2)c1` (stereo not given in full), the “activity change, negative = toxicity” value was -6.05% (inactive).
Next, `C[C@H](CO)N1C[C@H](C)[C@H](CN(C)C(=O)NC2CCCCC2)Oc2ccc(NC(=O)Cn3cnnn3)cc2C1=O`: 2.13% (inactive); `CCCCCC(=O)N1C[C@@H](O)[C@H](n2cc(COC(=O)c3ccccc3)nn2)C[C@@H]1c1ccc(C)cc1`: -7.23% (inactive); `O=C(C1CCCCC1)N1C[C@H](O)[C@@H](n2cc(C3CC3)nn2)C[C@@H]1c1ccccc1`: -17.1% (inactive).
The same measure for `CCc1c(C2CC2)ncn1Cc1cccc(-c2ccccc2)c1`: 5.16% (inactive).
Next, `FC(F)(F)c1nc2ccccc2n1CCNc1nc(CN2CCCCC2)cs1`: -32.6% (inactive); `CN(C)c1cccc(C(=O)Nc2cc(C(F)(F)F)ccc2-n2cnc3ccccc32)c1`: 1.15% (inactive).
Regarding `O=S1(=O)N[C@@H](Cc2ccccc2)COc2cc(N3CCOCC3)ccc21`, the “activity change, negative = toxicity” value was -16.8% (inactive).
The same measure for `COc1ccc(S(=O)(=O)N[C@H]2CC[C@@H](CCNC(=O)CN3CCOCC3)O[C@H]2CO)cc1`: 13% (inactive).
The same measure for `COc1ccc(NC(=O)N[C@@H]2CC[C@@H](CCNS(=O)(=O)c3cccc(Cl)c3)O[C@@H]2CO)cc1`: -4.64% (inactive).
The same measure for `c1ccc(-c2cn(C[C@H]3CC[C@@H]([C@@H]4CC[C@H](Cn5cc(-c6ccccc6)nn5)O4)O3)nn2)cc1`: 3.79% (inactive).
Turning to `O=C(Cc1cccnc1)N[C@H]1CC[C@@H](CCn2cc(Cc3ccccc3)nn2)O[C@H]1CO`, the “activity change, negative = toxicity” value was 11.9% (inactive).
The same measure for `O=C(OCc1ccccc1)N1CCCC2CC1c1ccccc12` (stereo not given): -4.06% (inactive); for `CCCCN(C(=O)c1ccc2c(c1)NC(=O)CS2)c1ccccc1`: -24.6% (inactive); for `CSCCC(NS(=O)(=O)c1cccs1)C(=O)NCc1ccccc1` (stereo not given): -12.8% (inactive).
For `COc1ccc(C)cc1NC(=O)C(c1ccccc1)N1CCN(CC(=O)N2CCOCC2)CC1` (stereo not given), the “activity change, negative = toxicity” value is -1.07% (inactive).
Next, `COc1ccc2c3c(n(C)c2c1)[C@H](CO)N(Cc1ccccc1F)CC31CCN(C(C)=O)CC1`: -3.12% (inactive); `COCCNC(=O)CCC1CCN(Cc2ccc(-c3ccccc3)cc2)CC1`: 11.3% (inactive); `CN1C(C(=O)NCc2ccc(OC(F)(F)F)cc2)CC2Cn3c(nc4ccccc43)C21` (stereo not given): -7.43% (inactive).

The values are drawn from PubChem BioAssay AID687020 (Broad Institute, 2013).
